Test results from the supplement of paper PMC7866885, “A novel bicyclic 2,4-diaminopyrimidine inhibitor of Streptococcus suis dihydrofolate reductase” (PeerJ, 2021).
± gives the standard deviation.

The compounds below were run on Streptococcus suis P1/7 (assay: percent growth relative to DMSO control; higher = less growth inhibition). Conditions: 10 µM; incubation time 18 h.
Method: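 CLSI broth microdilution: 5x10^4 CFU of Streptococcus suis (strain P1/7 or HE06) incubated with 10 µM Pathogen Box compound in cation-adjusted Mueller Hinton broth, 37 °C, 5% CO2, 18 h. Growth read as OD600 and expressed as percent of the DMSO-treated control (100%); mean ± SD of three independent experiments.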
`C[C@H](C(N)=O)N1CCCC[C@@H]1c1ccc(OCc2cccc(F)c2)cc1` gave a percent growth of 89.7 ± 15%.
`Cc1ccc2cc(C3NC(=O)c4ccccc4N3)c(Cl)nc2c1` (stereo not given) showed a percent growth of 116 ± 46%.
Work on `CNC(=O)CNc1nc(-c2ccccn2)nc2scc(-c3ccccc3)c12` yielded a percent growth of 43 ± 38%.
Compound `CCNC(=O)C(C)Nc1nc(-c2cccnc2)nc2sc(C)c(C)c12` (stereo not given) has a percent growth of 64.5 ± 34%.
`Cc1nc(-c2ccccn2)nc(N(C)CCc2ccccc2)c1Cl` showed a percent growth of -0.0636 ± 0.11%.
`COc1nc2ccc(Br)cc2cc1[C@@H](c1ccccc1)[C@@](O)(CCN(C)C)c1cccc2ccccc12` showed a percent growth of 68.8 ± 37%.
`O=C(NCc1cc(Cl)cc(Cl)c1)c1c(C(F)(F)F)nc2ccccn12` was tested, and the percent growth was 60.6 ± 20%.
`CC(C)N=c1cc2n(-c3ccc(Cl)cc3)c3ccccc3nc-2cc1Nc1ccc(Cl)cc1` gave a percent growth of 48.2 ± 42%.
With `COc1cccc2c(C)nc(N=C(N)N)nc12` the percent growth was 66.8 ± 52%.
`COc1ccc(-c2cnc3ccc(NCc4ccc(S(N)(=O)=O)cc4)nn23)cn1` gave a percent growth of 89.2 ± 15%.
`O=C(NCc1nnc2n1CCCCC2)c1ccc(-c2ccc(F)cc2)o1` gave a percent growth of 106 ± 42%.
For `COC(=O)c1ccc(F)cc1NS(=O)(=O)c1cccc(-c2cnn(Cc3ccccc3)c2)c1`, the percent growth was 127 ± 52%.
In the case of `c1ccc(-c2nc(NC3CCCCC3)cc(C3CC3)n2)nc1`, the percent growth is reported as 0.494 ± 1.2%.
Work on `N=C(N)c1ccc(OCCCCCOc2ccc(C(=N)N)cc2)cc1` yielded a percent growth of 37.1 ± 32%.
`NCCC(O)C(=O)N[C@@H]1C[C@H](N)[C@@H](OC2O[C@H](CN)[C@@H](O)[C@H](O)[C@H]2O)[C@H](O)C1OC1O[C@H](CO)[C@@H](O)[C@H](N)[C@H]1O` (stereo not given in full) gave a percent growth of 87.5 ± 38%.
Work on `CCc1ccc(S(=O)(=O)Nc2cc(CN3CCN(CCC(C)C)CC3)ccc2C)cc1` yielded a percent growth of 73.2 ± 8.1%.
In the case of `CC(C)c1ncc(-c2ccncc2)c([C@H]2CC[C@H](CNC(=O)c3cccnc3)CC2)n1`, the percent growth is reported as 125 ± 64%.
For `OC[C@H]1O[C@@H](n2c3ccc(Cl)cc3c3c(-c4cc5ccccc5o4)ncnc32)C(O)[C@H]1O` (stereo not given in full), the percent growth was 74.8 ± 13%.
In the case of `COc1cc(C(F)(F)F)nc2ccc(C)c(N)c12`, the percent growth is reported as 95.8 ± 24%.
In the case of `O[C@@H](c1cc(C(F)(F)F)nc2c(C(F)(F)F)cccc12)[C@H]1CCCCN1`, the percent growth is reported as 97.7 ± 18%.
For `O=C(C1CCCCC1)N1CC(=O)N2CCc3ccccc3C2C1` (stereo not given), the percent growth was 102 ± 18%.
Work on `CC(C(=O)N1CCCC1)N1CCN(S(=O)(=O)c2ccc(C(C)(C)C)cc2)CC1` (stereo not given) yielded a percent growth of 63.4 ± 27%.
`CC(C)C(Oc1cccc2ccccc12)C(=O)O` (stereo not given) showed a percent growth of 64 ± 22%.
For `CC(C)(C)OC(=O)N1CCC(Cn2nc(-c3cnc4ccccc4c3)c3c(N)ncnc32)CC1`, the percent growth was 74.1 ± 6.8%.
With `CC(=O)N1CCN(c2ccc(Oc3ccc(Cl)cc3O)cc2)CC1` the percent growth was 95.7 ± 30%.
`COC(=O)c1c(NC(=O)c2cc3ccccc3oc2=O)sc2c1CCN(Cc1ccccc1)C2` gave a percent growth of 149 ± 81%.
`O=C(NCCN1CCCC1)c1cc(NCCCCN2CCC(F)(F)CC2)nc2ccc(Cl)cc12` showed a percent growth of 79.3 ± 14%.
`COc1ccc(CCN2CCC(NCc3cccc(N(C)C)c3)CC2)cc1` was tested, and the percent growth was 67.3 ± 22%.
Compound `COc1ccc(-c2onc(C(F)(F)F)c2-c2ccc(Cl)cc2)c(O)c1` has a percent growth of 19.4 ± 34%.
`Nc1ncnc2c1c(Cc1cccc3ccccc13)nn2CC1CCNCC1` gave a percent growth of 75 ± 5.4%.
`CCCCOC(=O)Nc1cc2nc(C3CCCCC3)[nH]c2cc1N1CCCC1` was tested, and the percent growth was 62.9 ± 63%.
`CC1COC2(CCN(c3nc(=O)c4cc(C(F)(F)F)cc([N+](=O)[O-])c4s3)CC2)O1` (stereo not given) was tested, and the percent growth was 81.2 ± 24%.
Work on `Brc1cncc(-c2cc(NCCCn3ccnc3)nc(-c3ccccc3)n2)c1` yielded a percent growth of 43.7 ± 51%.
For `O=C(NC1CC1)c1ccc(N2CCOc3ccc(Cl)cc32)s1`, the percent growth was 85.5 ± 14%.
`CCOC(=O)c1c(NC(=O)c2c(F)c(F)c(F)c(F)c2F)sc(C(N)=O)c1C` showed a percent growth of 83.2 ± 22%.
For `CCn1cnc2c(Nc3cc(F)cc(F)c3)nc(C#N)nc21`, the percent growth was 75.3 ± 24%.
For `CC(=O)NC[C@H]1CN(c2ccc(N3CCSCC3)c(F)c2)C(=O)O1`, the percent growth was 2.2 ± 3.8%.
Compound `COc1ccc(-c2cncc3ccc(C(=O)NCCCn4ccnc4)nc23)cc1` has a percent growth of 70.1 ± 27%.
Compound `CCCn1nnc(NC(=O)COc2ccc(C3CCCCC3)cc2)n1` has a percent growth of 85.9 ± 12%.
For `CC(c1cc(Cl)cc(Cl)c1)N(C)c1ncc2c(N)nc(N)nc2n1` (stereo not given), the percent growth was 57.6 ± 42%.
